Assay results from PubChem BioAssay (NCI).
“And” between values parts separate entries of the source, which are not always exact repeats. Equal values may be shown once. Compounds without any hit were thinned out: in the full panel of roughly 79,000, 15% have a hit. Cut-off read from the data, not from the text of the source: active = growth inhibition above about 70%; inactive = the rest.

Assays:
[1] = NCI Yeast Anticancer Drug Screen. Data for the rad50 strain (AID 155);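 note: 0% = growth of vehicle-only cultures of the same strain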; conditions: S. cerevisiae rad50 strain growth inhibition; at 50.0 µM; active compounds read high
Method in brief: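 Compounds were tested on a yeast strain with an engineered DNA damage repair alteration; the reported value is growth inhibition normalised to vehicle treatment.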

[2] = NCI Yeast Anticancer Drug Screen. Data for the mec2-1 strain (AID 157); conditions: S. cerevisiae mec2-1 strain, at 50.0 µM, active compounds read high
Method in brief: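 Readout is yeast growth inhibition, normalised to vehicle-treated controls, in the mec2-1 strain exposed to compound.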

[3] = NCI Yeast Anticancer Drug Screen. Data for the sgs1 mgt1 strain (AID 161);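 note: 0% = growth of cultures given vehicle only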; conditions: S. cerevisiae sgs1 mgt1 strain, at 50.0 µM, active compounds read high
Method in brief: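 Yeast cells carrying a defined DNA-repair defect were exposed to test compounds. Growth inhibition was measured relative to vehicle-treated controls.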

[4] = NCI Yeast Anticancer Drug Screen. Data for the cln2 rad14 strain (AID 165);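 note: 0% = growth equal to vehicle treated cultures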; conditions: S. cerevisiae cln2 rad14 strain, at 50.0 µM, active compounds read high
Method in brief: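 Relative to vehicle controls, growth inhibition of compound-treated cln2 rad14 yeast was recorded.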

[5] = NCI Yeast Anticancer Drug Screen. Data for the bub3 strain (AID 167); conditions: S. cerevisiae bub3 mutant strain, at 50.0 µM, active compounds read high
Method in brief: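 Growth of a checkpoint-deficient yeast mutant is measured after compound exposure. Values represent inhibition relative to vehicle.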

[6] = NCI Yeast Anticancer Drug Screen. Data for the mlh1 rad18 strain (AID 175); conditions: S. cerevisiae mlh1 rad18 strain growth inhibition; at 50.0 µM; active compounds read high
Method in brief: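 Test agents were incubated with a yeast strain of defined genotype (DNA damage repair defect). Inhibition of growth was derived by comparison with vehicle-exposed cultures.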

Measured: growth inhibition

O=S(=O)(O)CCO
inactive: [1] 13.6% and -1.9% | [2] -8.35% and -8.7% | [3] 20.7% and 9.75% | [4] 19.1% and 16.2% | [5] 0.3% and -3.5% | [6] 2.25% and 28%

CC1(C)OC2OC(C(COS(C)(=O)=O)OS(C)(=O)=O)C(OS(C)(=O)=O)C2O1 (stereo not given)
inactive: [1] 15.7% and -9.65% | [2] 2.6% and 9.75% | [3] 37.9% and 10.2% | [4] 16.4% and 20.6% | [5] 5.9% and 1.45% | [6] 16.2% and 8%

C1OC2COCOC2C2OCOCC2O1 (stereo not given)
inactive: [1] -22.8% and -3% | [2] -17.2% and -9.95% | [3] -17.4% and -7.85% | [4] -33.5% and -14.5% | [5] -13.3% and 0.85% | [6] -4.45% and -4.65%

O=C(CC(=O)c1ccc(Cl)cc1)Cc1ccc2ccccc2n1
inactive: [1] 8.9% and 43.4% | [2] 29.4% and 38.6% | [3] 37.2% and 33.5% | [4] 45% and 39.2% | [5] 52.3% and 51% | [6] 45.3% and 10.2%

CC(=O)OC1OC(C)C(OC(C)=O)C(OC(C)=O)C1OC(C)=O (stereo not given)
inactive: [1] 6.8% and 1.65% | [2] -4.1% and 1.8% | [3] -5.85% and 11.7% | [4] -0.15% and 4.05% | [5] 4.5% and -4.2% | [6] -15.6% and 10.3%

O=C(O)c1cc(N=Nc2ccc([N+](=O)[O-])cc2)ccc1O
inactive: [1] 51.1% and 26.6% | [2] -34% and 8.2% | [3] -13.7% and 12.2% | [4] 10.2% and -34.8% | [5] 9.75% and 27.4% | [6] 18.2% and 49%

c1ccc(Cc2nc3ccccc3[nH]2)cc1
inactive: [1] -13.5% and -2.5% | [2] -33.8% and -4.1% | [3] -10.4% and -18.9% | [4] -4.9% and 2.65% | [5] -28.8% and -13.8% | [6] 0.7% and -16.4%

CC(CCC(C)C(=O)O)C(=O)O (stereo not given)
inactive: [1] -10.1% and 40.4% | [2] -12.8% and 9.8% | [3] -2.05% and 15.4% | [4] 12.2% and 13% | [5] -15.1% and 22.6% | [6] -0.25% and 27.9%

O=C(O)/C=C(/Oc1ccc(Cl)cc1Cl)C(=O)O
inactive: [1] 5.8% and 19.7% | [2] -3.25% and 6.45% | [3] 6.35% and 9.85% | [4] -19.9% and 15.4% | [5] 17.9% | [6] 11.8% and 19.7%

C[N+](C)(C)CCO
inactive: [1] -16.1% and 2.25% | [2] -22.9% and -8.65% | [3] -5.85% and -6.65% | [4] 21.1% and 13.4% | [5] 16.5% and 16.8% | [6] 0.85% and -2.2%

CC(=O)c1c(-c2cccc3ccccc23)c(C#N)c(=S)n(C2OC(CO)C(O)C(O)C2O)c1-c1ccccc1 (stereo not given)
inactive: [1] 21.2% and 31.6% | [2] 17.9% and -8.45% | [3] 42.1% and 34.2% | [4] 25.7% and 23.8% | [5] 34.9% and 12.3% | [6] 21.6% and 24.7%

O=C1OC(c2ccccc2)=N/C1=C\c1ccccc1O
inactive: [1] -4.65% and -9.75% | [2] -13.2% and -16.3% | [3] -0.2% and -1.3% | [4] 2.6% and 7.3% | [5] -1.7% and -13.6% | [6] -21.1% and -0.55%

C[S+](C)C
inactive: [1] -5.65% and -0.05% | [2] -7.25% and -2.1% | [3] -2.9% and -2% | [4] 9.1% and -10% | [5] 4.4% and -7.1% | [6] -18.4% and 12.5%

CC(C)(C)CC(C)(C)c1ccc(O)c(SSc2cc(C(C)(C)CC(C)(C)C)ccc2O)c1
inactive: [1] 4.95% and 11.8% | [2] -16.1% and 4.4% | [3] 7.7% and -8.55% | [4] 13.2% and -17.5% | [5] 11.5% and 0.5% | [6] 6.65% and 24.1%

O=C(NC(=O)c1ccccc1)NC(=O)c1ccccc1
inactive: [1] -2.6% and -1.25% | [2] -10% and -14.1% | [3] -3.35% and 1.1% | [4] 7.8% and -17.6% | [5] 8.35% and -6.25% | [6] -3.65% and -45.1%

CCCCNC(=S)NCCCC
inactive: [1] -6.45% and -1.4% | [2] 9.9% and 8% | [3] -11% and 19.2% | [4] -32% and -17.5% | [5] 1.15% and -4.35% | [6] -2.4% and 17.3%

Cc1ccc(S(=O)(=O)N2CCCCCC2)cc1
inactive: [1] 10.8% and -9.2% | [2] 15.8% and -2.65% | [3] -13.7% and -5.75% | [4] 1.6% and -7.75% | [5] -6.7% and -2.85% | [6] -10.6% and -0.45%

CN(C)COC(=S)S
inactive: [1] -7.65% and 4.05% | [2] -14.4% and 3.65% | [3] -3.8% and -1.7% | [4] -30.9% and 3.55% | [5] 1.75% and -5.5% | [6] -3.9% and 2.1%

COCC1OC(OC)C(OC)C(OC)C1OC (stereo not given)
inactive: [1] -4.45% and 3.1% | [2] -13% and -0.5% | [3] 8.35% and -0.1% | [4] -49.7% and 1.25% | [5] -21.1% and 1.3% | [6] -4.8% and -4.25%

c1ccc(C(c2ccccc2)N2CCCC2)cc1
inactive: [1] -4.05% and 7.15% | [2] -14.7% and 10.8% | [3] -5.7% and 4.6% | [4] 41.1% and -0.2% | [5] 2.25% and 3.7% | [6] 25.9% and -7%

O=C1NC(=S)S/C1=C/c1ccnc2ccccc12
inactive: [1] 18.2% and 6.7% | [2] 14.8% and 9.3% | [3] 19.4% and -3.1% | [4] 20.9% and -32.1% | [5] 5.45% and -8.75% | [6] 1.25% and -11.6%

CCOC(=O)CC1(O)C=CC(=O)C=C1
inactive: [1] 9.25% and 14.2% | [2] 0.5% and -5.6% | [3] 0.55% and -5.1% | [4] 15.1% and 21.2% | [5] 6.65% and 22.9% | [6] -6.2% and 36.4%

O=C(O)CC(O)C(=O)O (stereo not given)
inactive: [1] -2.95% and 0.45% | [2] -20.2% and 3.55% | [3] -39.1% and -1.05% | [4] -19.6% and 3.85% | [5] 5.25% and -2.85% | [6] -43% and -1.2%

Cc1cc(N(C)C)nc(N(C)C)n1
inactive: [1] -4.75% and -1.7% | [2] -4.7% and -14.8% | [3] -1.5% and -5.25% | [4] -0.9% and -33.3% | [5] 10.9% and -7.15% | [6] 8.25% and -10.1%

Cc1cc(=O)cc(C)o1
inactive: [1] -11.2% and 18.4% | [2] -12.8% and 5.6% | [3] -10.2% and -20.6% | [4] -2.45% and -47.6% | [5] 2.35% and -5.85% | [6] -8.55% and 0.05%

CC1C2C=CC(C2)C1C(=O)O (stereo not given)
inactive: [1] 5.15% and 13.9% | [2] 28.8% and 5.1% | [3] -0.05% and 5.85% | [4] -42% and 9.65% | [6] 7.1% and 11.2%

Cc1cc(Cc2cc(C)c(O)c(C(=O)O)c2)cc(C(=O)O)c1O
inactive: [1] 0.25% and -7.15% | [3] 2.35% and 0.2% | [4] -91.8% and -2.45% | [5] 27.3% and 4.85% | [6] 7.05% and -16.3%
